# Measurements published in PubChem BioAssay (EPA / NIEHS).
# The source made the active and inactive calls. Rule for the calls: active = hit-call score of the fitted dose curve at least 0.9, where 1 is the maximum; inactive = score below 0.9.
# Assay: CCTE_Shafer_MEA_acute_burst_duration_mean: CCTE's Neural Acute Assay for Mean Burst Duration, Shafer Lab (AID 2284014)
# Procedure: CCTE_Shafer_MEA_acute assay is conducted using Axion Biosystems 48 well microelectrode array (MEA) plates and Maestro recording system. Each well of the MEA plate contains a grid of 16 microelectrodes embedded in the culture surface. Electrically active cells, such as neurons, can be cultured over the electrodes, and electrical activity in these cells can be recorded extracellularly. The spontaneous firing of neurons is captured from each electrode on a microsecond timescale providing both temporally and spatially precise data. […] The CCTE_Shafer_MEA_acute assay uses primary cultures of rat cortical neurons. As these cultures mature over time, neural networks develop functional activity and form cohesive networks in which electrical activity can be highly coordinated. Baseline 40-minute recordings are made on days post-plating 13 or 15, followed by a secondary 40-minute recording after chemical exposure.CCTE_Shafer_MEA_acute_burst_duration_mean is a component of the CCTE_Shafer_MEA_acute assay. It measures the average time from the first spike (action potential firing) to the last spike in a single-electrode burst (temporally-clustered group of spikes) during a recording in a microelectrode array (MEA) using Axion Biosystems Maestro 768 channel amplifier with the AxIS adaptive spike detector. The recordings before and after chemical treatment are used to calculate a percent change in the mean burst duration in each well.Data from the assay component CCTE_Shafer_MEA_acute_burst_duration_mean was analyzed into 1 assay endpoint. This assay endpoint, CCTE_Shafer_MEA_acute_burst_duration_mean, was analyzed in the negative analysis fitting direction relative to DMSO as the negative control and baseline of activity. Using a type of functional reporter, gain or loss-of-signal activity can be used to understand electrical activity.
# Spontaneous activity in the cortical cultures was recorded using an Axion Biosystems Maestro 768 channel amplifier and Axion Integrated Studios (AxIS) v1.8 (or later) software. The amplifier recorded from all channels simultaneously (gain = 1200 x; sampling rate = 12.5 kHz/channel): raw signals were filtered with a Butterworth band-pass filter (300-5000 Hz), which filters out slower local field potentials leaving only fast potentials, i.e., "spikes", arising from extracellular currents associated with action potentials (Pine 2006; Wheeler and Nam 2011). On-line spike detection of filtered signals was conducted with the AxIS adaptive spike detector, using a threshold of 8x the root mean squared (rms) noise on each channel. Any electrodes with rms noise levels greater than 5 uV were grounded (e.g., no data were recorded). Once grounded, an electrode was grounded for the duration of the experiment. All recordings were conducted at 37 C. Wells were deemed usable if on the day of the exposure >/= 10 electrodes were active (defined as >/= 5 spikes/min). On DIV 13 or 15, a minimum of three wells from one cortical culture preparation were treated with each compound (0.03-40 uM). Prior to recording baseline activity, each mwMEA plate was placed in the Maestro at 37 C and allowed to sit for 20 min while firing rates stabilized. Baseline activity (40 min) was recorded before the addition of each compound. An additional 40 min of spontaneous activity was recorded in the presence of each compound. Changes in network parameters relative to baseline were assessed following compound treatment.
Compound,AC50,outcome
Cc1c(COC(=O)[C@@H]2[C@H](/C=C(\Cl)C(F)(F)F)C2(C)C)cccc1-c1ccccc1,1470 nM (active),
C=C(C)CN(CC)c1c([N+](=O)[O-])cc(C(F)(F)F)cc1[N+](=O)[O-],,inactive
CC1(C)C(C(=O)OC(C#N)c2cccc(Oc3ccccc3)c2)C1(C)C (stereo unspecified),,inactive
CCOc1nc(F)cc2nc(S(=O)(=O)Nc3c(Cl)cccc3Cl)nn12,,inactive
CN/C(=N\[N+](=O)[O-])NCc1cnc(Cl)s1,,inactive
CCOC(=O)C(C)OC(=O)c1cc(Oc2ccc(C(F)(F)F)cc2Cl)ccc1[N+](=O)[O-] (stereo unspecified),,inactive
CC(C)N1C(=O)N(c2ccccc2)CSC1=NC(C)(C)C,,inactive
N#CN=C1SCCN1Cc1ccc(Cl)nc1,,inactive
COCC(=O)N(c1c(C)cccc1C)C(C)C(=O)OC (stereo unspecified),,inactive
CCOP(=O)(OCC)Oc1nc(Cl)c(Cl)cc1Cl,2.98 nM (active),
COP(=S)(OC)SCn1nnc2ccccc2c1=O,,inactive
CCCCC(O)(Cn1cncn1)c1ccc(Cl)cc1Cl (stereo unspecified),,inactive
CC(C)N1C(=O)c2ccccc2NS1(=O)=O,,inactive
CC(C)C1(C)N=C(c2ncccc2C(=O)O)NC1=O (stereo unspecified),,inactive
CCOc1cc(C(C)(C)C)ccc1C1COC(c2c(F)cccc2F)=N1 (stereo unspecified),,inactive
Cc1ccc(N=CN(C)C=Nc2ccc(C)cc2C)c(C)c1,4210 nM (active),

Compound,AC50,outcome
N#Cc1c[nH]cc1-c1cccc2c1OC(F)(F)O2,,inactive
CO/N=C(/C1=NOCCO1)c1ccccc1Oc1ncnc(Oc2ccccc2Cl)c1F,,inactive
CCCC(=NOCC)C1=C(O)CC(CC(C)SCC)CC1=O (stereo unspecified),31000 nM (active),
Clc1nc(Cl)nc(Nc2ccccc2Cl)n1,,inactive
CC(C)=CC1C(C(=O)OCc2coc(Cc3ccccc3)c2)C1(C)C (stereo unspecified),,inactive
Cn1c(-c2ccccc2)cc(-c2ccccc2)[n+]1C,,inactive
O=C(Nc1ccccc1-c1ccc(Cl)cc1)c1cccnc1Cl,,inactive
CC1(C)C(C=C(Cl)Cl)C1C(=O)OC(C#N)c1cccc(Oc2ccccc2)c1 (stereo unspecified),,inactive
CCCN(CC)CC1COC2(CCC(C(C)(C)C)CC2)O1 (stereo unspecified),,inactive
Nc1c(Cl)c(F)nc(OCC(=O)O)c1Cl,,inactive
CNC(=O)Oc1cccc2ccccc12,,inactive
OC(c1ccc(Cl)cc1)(c1ccc(Cl)cc1)C(Cl)(Cl)Cl,,inactive
Cc1nc(N(C)C)nc(OC(=O)N(C)C)c1C,,inactive
CC1(C)CCC(=Cc2ccc(Cl)cc2)C1(O)Cn1cncn1 (stereo unspecified),,inactive
COC(=O)N(C(=O)N1CO[C@@]2(C(=O)OC)Cc3cc(Cl)ccc3C2=N1)c1ccc(OC(F)(F)F)cc1,,inactive
